# The supplement of paper PMC3334620
# In all, about 33,000 sequences were measured (“E-score (-0.5 to 0.5)”: median about -0.021, highest 2% from about 0.32 on). For the sample, the highest values were picked, then their nearest neighbours and some sequences at random.
# Molecular target: T1, Zap1 (UniProt P47043)
# T1 sequence: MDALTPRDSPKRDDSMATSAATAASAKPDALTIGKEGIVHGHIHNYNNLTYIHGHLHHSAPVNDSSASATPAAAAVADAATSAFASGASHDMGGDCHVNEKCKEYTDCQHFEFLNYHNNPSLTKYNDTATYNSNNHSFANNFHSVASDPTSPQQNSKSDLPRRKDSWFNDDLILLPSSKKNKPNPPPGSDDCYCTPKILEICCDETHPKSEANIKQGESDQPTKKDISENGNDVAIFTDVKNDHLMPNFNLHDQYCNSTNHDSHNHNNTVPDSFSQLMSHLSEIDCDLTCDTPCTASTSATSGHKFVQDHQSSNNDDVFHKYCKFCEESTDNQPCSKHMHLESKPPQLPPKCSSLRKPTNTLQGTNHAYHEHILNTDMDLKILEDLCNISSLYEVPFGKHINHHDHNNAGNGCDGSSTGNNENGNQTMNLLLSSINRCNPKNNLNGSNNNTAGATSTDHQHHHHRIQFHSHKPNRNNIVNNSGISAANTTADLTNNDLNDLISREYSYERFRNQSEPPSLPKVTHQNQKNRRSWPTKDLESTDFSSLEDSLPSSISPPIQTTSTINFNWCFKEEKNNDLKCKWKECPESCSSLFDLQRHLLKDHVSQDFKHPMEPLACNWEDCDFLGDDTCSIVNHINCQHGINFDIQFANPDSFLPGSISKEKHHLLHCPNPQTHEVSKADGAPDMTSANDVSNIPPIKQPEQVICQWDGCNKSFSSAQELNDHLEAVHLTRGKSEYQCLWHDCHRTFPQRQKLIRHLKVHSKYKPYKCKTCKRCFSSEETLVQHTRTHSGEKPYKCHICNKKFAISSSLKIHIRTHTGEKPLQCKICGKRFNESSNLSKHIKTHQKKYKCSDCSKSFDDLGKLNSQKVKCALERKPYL
# Assay: PBM E-score (8-mer binding enrichment) (E-score (-0.5 to 0.5)); higher = stronger / more preferred TF binding
# Details: protein concentration: 200 nM; construct: GST-full length
# Method: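 Universal 'all 10-mer' protein binding microarrays (Agilent AMADID 015681) probed with GST-tagged S. cerevisiae TFs (full-length or DBD) made by in vitro transcription/translation (PURExpress), about 100-200 nM. Bound TF was detected with fluorescent anti-GST. Each ungapped 8-mer (which stands for itself and its reverse complement) is scored by the PBM enrichment score (E-score), a modified Wilcoxon-Mann-Whitney statistic from -0.5 to +0.5, computed with the Universal PBM Analysis Suite. Scale: above 0.35 generally sequence-specific binding.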
row,Sequence,PBM E-score
1,CACATAGC,-0.136
2,ATTGTGAC,0.159
3,GCAAGATA,0.0727
4,CAACCCTG,0.419
5,GCCAGCAC,-0.171
6,AACCGGTG,-0.0964
7,GACTCTCC,-0.236
8,CAGGTCAC,0.195
9,CACTGGTC,-0.0725
10,ACTAAATG,-0.036
11,ATATATAA,0.249
12,GTGGGTCA,0.211
13,GTGAATTA,0.206
14,GAGGTTAC,0.473
15,CACCATGA,0.00417
16,CGATCTGA,-0.0395
17,TCCCTGCA,0.0185
18,CAGCTGGC,-0.0978
19,GTGGTTTA,0.213
20,GGTAATAC,0.248
21,ATGGGTAA,0.242
22,CCGTAACG,0.0821
23,CCAGTGTA,-0.00071
24,CCCTGCCA,-0.00313
25,GGCACGTA,-0.273
26,AAATACCC,0.328

row,Sequence,PBM E-score
1,GGTGTAAC,0.262
2,ATTTTCTA,0.122
3,ACTAACCC,0.271
4,ACCTATAT,0.356
5,AAGGGTAT,0.421
6,GCCTTGAA,0.0337
7,TACCTTGA,0.337
8,AAGGTAGC,0.307
9,AGTTATGC,0.0469
10,CAGGGGTA,0.286
11,TGTGTTAA,0.0894
12,CCTCTCGC,-0.108
13,ATATGACG,-0.122
14,TGTCATAA,0.184
15,CCTAACTA,0.135
16,ATCTGGAA,-0.00838
17,CAAAGGTA,0.267
18,AGGTACCC,0.451
19,AAGTAACA,-0.0158
20,CATCGTTC,-0.015
21,GTCGTAAC,0.256
22,ACGTAACT,0.0456
23,TCGCCACA,-0.04
24,ACTAGCCG,-0.177
25,AAAGGACA,0.177
26,AAGGTAAA,0.187

row,Sequence,PBM E-score
1,ATTTGCGA,0.0692
2,AAACCCGA,0.264
3,CGAGGTTC,0.22
4,CTTGCGAA,0.139
5,TAGTTGCA,0.116
6,AAGGTATG,0.226
7,CACCCTAG,0.353
8,AGAGGTTG,0.218
9,ACTCATGA,-0.0211
10,GAACCATA,0.206
11,CGGGTAAC,0.351
12,GATAACGA,0.00419
13,AAGGTATT,0.199
14,GGTTATTA,0.438
15,CCTAGCGC,-0.0463
16,CCCTTTAA,0.286
17,AAGCCTGT,-0.128
18,AAGGTCAG,0.32
19,GCGGTTAA,0.356
20,CAACCTTC,0.313
21,CACCCACC,0.194
22,GTCTTAGA,0.0182
23,CACCAGTG,-0.0732
24,AGCCCTAA,-0.00909
25,GCAGGGTA,0.373
26,ATGGTAAG,-0.124

row,Sequence,PBM E-score
1,CGGAGTTC,0.0089
2,CCGGAGGA,-0.228
3,CATCTTTC,-0.0278
4,ACGCAAAA,-0.024
5,GACAACTC,-0.0129
6,ATGGTCAA,0.245
7,AGGTTGCG,0.333
8,ACTATGGC,-0.0314
9,AGATTTGC,-0.0426
10,GCCACCTA,-0.103
11,CCTTAAAC,0.143
12,CTGTAACA,0.00661
13,GTGATAAC,0.251
14,ACAATAGG,-0.0709
15,AGGGTCAC,0.417
16,CACCTGTA,-0.0421
17,AGACGCTA,-0.167
18,ATTACCAA,0.18
19,ACGGGTAG,0.255
20,CATAACCG,0.395
21,ACCTAGGT,0.26
22,TCAGCTCA,-0.00847
23,AGAAACTA,-0.0549
24,GAGCTGAC,0.122
25,CTGTAACC,0.463
26,TCACAGCA,0.124

row,Sequence,PBM E-score
1,AGGTCACA,0.359
2,GGAACCGA,-0.0122
3,AAAACCCG,0.131
4,CGGCTCGA,-0.172
5,CAAACCAC,0.0159
6,GGCCTTTA,0.114
7,CACCCTCG,0.234
8,CTGTTATA,0.115
9,CCTAGCAA,0.0808
10,CCATACCC,0.29
11,AGAACCAG,0.0863
12,ATGCAGTG,-0.0561
13,ACAATGGA,0.159
14,GCGGGCGA,-0.105
15,CCTCTGTC,0.0337
16,CCTAACCC,0.264
17,ACGTAACC,0.411
18,CATACAGC,-0.249
19,CCAAAGGG,0.267
20,CAGGGTTC,0.214
21,AACGGGTA,0.375
22,ACGAAGGA,-0.166
23,CGGTACCC,0.414
24,ATATAACG,0.183
25,AGCCTTAA,-0.0565
26,CCTCGAGG,0.331

row,Sequence,PBM E-score
1,ACAAACCC,0.0973
2,CCTGGTTA,0.306
3,ATAGGTAG,0.172
4,CCTCTCAC,-0.0256
5,GGAACCAA,0.159
6,AGAACCAC,0.285
7,AAGGGTGT,0.316
8,GGGTTAAA,0.443
9,CGTATCGA,-0.133
10,GGGGTTAA,0.403
11,CAGGTTAC,0.424
12,AAGACCCA,0.142
13,AGATGCGG,0.0772
14,ACTAAAGA,0.00061
15,AAACCTAA,0.159
16,TGACCTCA,0.333
17,AGTCACGA,0.0207
18,CTCGTAAC,0.327
19,CAGGGTGC,0.0059
20,AATAACGC,-0.0593
21,ATGGTTAA,0.357
22,CAGTAACG,0.0273
23,AACCACTA,0.369
24,GGGTTGTA,0.35
25,ACGTACCA,-0.0952
26,ACCCCGAT,0.197

row,Sequence,PBM E-score
1,ATTCGACC,0.0544
2,GACCCCAC,0.243
3,CGCCAGCG,-0.255
4,GGGTACCC,0.469
5,AGGGTATA,0.407
6,ACCCGAAA,0.328
7,GGGTCCAC,-0.0924
8,ATGGTTGC,0.0738
9,GACCCTAC,0.311
10,GTGACCAA,0.305
11,CGCCCATC,-0.171
12,GTACCTTA,0.265
13,CTACCCGA,0.25
14,ACACTTTC,-0.104
15,GCAGGTTA,0.335
16,TAAGGTAA,0.271
17,GCCTTACC,0.0234
18,ATTCACTC,-0.105
19,GATCAGAA,-0.106
20,GTAACCCA,0.468
